13 compounds from the supplement of paper PMC10646978 can be followed below.

The structures appear in SMILES notation. ± gives the standard deviation.

Holding throughout (conditions): modulator concentration 10 µM
Assay [1] has as its system RAW-Dual (murine macrophage reporter line). The experiment in a line: NF-kB reporter (SEAP) activity fold change vs agonist alone; higher = enhanced NF-kB activity. The essentials: (§1)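 In 384-well plates holding 50 000 RAW-Dual murine macrophage reporter cells per well, compound at 10 μM final was pre-incubated for 1 hour at 37 °C, after which a PRR agonist was added overnight. Supernatant SEAP read with QUANTI-Blue at 620 nm absorbance reported NF-κB, and Lucia luciferase read with QUANTI-Luc luminescence reported IRF. Fold change values come from dividing each reporter signal by the mean of agonist-only control wells on the same plate, averaged over replicate plates with propagated errors.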

The test system is the same in assay [2]. As to the kind of experiment: IRF reporter (Lucia luciferase) activity fold change vs agonist alone; higher = enhanced IRF activity. The essentials: as §1
Assay [3] has the same test system. The experiment in a line: viability score (confluency relative to resting cells, overnight) (fraction); higher = more viable, active = viable (0.7 or more). In short, it runs like this:
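Overnight exposure to 10 μM final compound was carried out on RAW-Dual macrophages in 384-well plates. IncuCyte software generated two confluency masks over all wells imaged with IncuCyte. The viability score gives confluency in relation to resting cells. A compound met the cutoff if each mask exceeded 70% of resting cells.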

Setting [4] is: agonist: CpG ODN 1826 0.5 ug/mL.

Take `CN1CCN(c2ccc(-c3cccc(NC(=O)COc4ccc(Cl)cc4Cl)c3)nn2)CC1`: the NF-kB reporter was 0.46 ± 0.09 in assay [1] (setting [4]), 0.922 ± 0.086 in assay [1] (agonist: LPS 0.1 ug/mL) and 1 ± 0.13 in assay [1] (agonist: MPLA […]). Further, the values for the IRF reporter in assay [2] (agonist: 3'3'-cGAMP 10 ug/mL), in assay [2] (agonist: LPS 0.1 ug/mL) and in assay [2] (agonist: MPLA […]) were 0.65 ± 0.043, 1.16 ± 0.18 and 1.12 ± 0.29, respectively. Moreover, in assay [3], the viability score is 0.982 (active).

Turning to `Cc1ccc(C=Nc2ccc(-c3ccc(N=Cc4ccc(C)o4)c(C)c3)cc2C)o1`, the NF-kB reporter in assay [1] (setting [4]) stood at 0.837 ± 0.066; in assay [1] (agonist: LPS 0.1 ug/mL) it was 0.984 ± 0.087; in assay [1] (agonist: MPLA […]), 1.01 ± 0.053. In addition, the values for the IRF reporter in assay [2] (agonist: 3'3'-cGAMP 10 ug/mL), in assay [2] (agonist: LPS 0.1 ug/mL) and in assay [2] (agonist: MPLA […]) were 0.773 ± 0.097, 0.929 ± 0.041 and 0.894 ± 0.075, respectively. Also, the viability score in assay [3] is 0.991 (active).

As for `CNC(=O)C(=O)Nc1cc(Cl)ccc1C`, the NF-kB reporter was found to be 1.07 ± 0.18 in assay [1] (setting [4]), 1 ± 0.078 in assay [1] (agonist: LPS 0.1 ug/mL) and 0.912 ± 0.08 in assay [1] (agonist: MPLA […]). The IRF reporter in assay [2] (agonist: 3'3'-cGAMP 10 ug/mL) worked out at 1.01 ± 0.042; in assay [2] (agonist: LPS 0.1 ug/mL), 1.25 ± 0.15; in assay [2] (agonist: MPLA […]) it was 1.3 ± 0.19. In addition, the viability score in assay [3] is 1 (active).

Regarding `CC(C)(C)C(=O)Oc1ccc(S(=O)(=O)Nc2ccccc2C(=O)NCC(=O)O)cc1`, the NF-kB reporter was 0.755 ± 0.05 in assay [1] (setting [4]), 1.07 ± 0.086 in assay [1] (agonist: LPS 0.1 ug/mL) and 1.18 ± 0.063 in assay [1] (agonist: MPLA […]). Besides, the IRF reporter in assay [2] (agonist: 3'3'-cGAMP 10 ug/mL) is 1.1 ± 0.064; in assay [2] (agonist: LPS 0.1 ug/mL) it was 1.09 ± 0.26; in assay [2] (agonist: MPLA […]) it was 1.38 ± 0.47. In assay [3], the viability score was 0.972 (active).

Regarding `COC(=O)CCc1ccc(OCC(O)CNC(C)C)cc1` (stereo unspecified) [Prestw-1137], the values for the NF-kB reporter in assay [1] (setting [4]), in assay [1] (agonist: LPS 0.1 ug/mL) and in assay [1] (agonist: MPLA […]) were 1.06 ± 0.087, 1.06 ± 0.084 and 1.02 ± 0.081, respectively. Further, the IRF reporter in assay [2] (agonist: 3'3'-cGAMP 10 ug/mL) was 0.951 ± 0.043; in assay [2] (agonist: LPS 0.1 ug/mL), 0.911 ± 0.067; in assay [2] (agonist: MPLA […]), 0.827 ± 0.11. For the same compound, the viability score in assay [3] is 1 (active).

In the case of `CCn1c2ccccc2c2cc(CNCCc3ccc(OC)cc3)ccc21`, the NF-kB reporter in assay [1] (setting [4]) was determined as 0.369 ± 0.048; in assay [1] (agonist: LPS 0.1 ug/mL), 0.539 ± 0.068; in assay [1] (agonist: MPLA […]) it was 1.24 ± 0.1. For the same compound, the results for the IRF reporter in assay [2] (agonist: 3'3'-cGAMP 10 ug/mL), in assay [2] (agonist: LPS 0.1 ug/mL) and in assay [2] (agonist: MPLA […]) were 0.479 ± 0.11, 0.556 ± 0.025 and 2.16 ± 0.28, respectively. The viability score in assay [3] is 0.0492 (inactive).

With `O=C(CSc1ccc(F)cc1)N1CCn2nc3c(c2C1)CCC3`, the figures for the NF-kB reporter in assay [1] (setting [4]), in assay [1] (agonist: LPS 0.1 ug/mL) and in assay [1] (agonist: MPLA […]) were 1.39 ± 0.087, 1.01 ± 0.1 and 1.05 ± 0.056, respectively. In addition, the IRF reporter was found to be 1.03 ± 0.11 in assay [2] (agonist: 3'3'-cGAMP 10 ug/mL), 1.03 ± 0.064 in assay [2] (agonist: LPS 0.1 ug/mL) and 1.03 ± 0.12 in assay [2] (agonist: MPLA […]). Moreover, in assay [3], the viability score is 1 (active).

`O=c1[nH]cnc2ccccc12`: the NF-kB reporter in assay [1] (setting [4]) is 0.416 ± 0.14; in assay [1] (agonist: LPS 0.1 ug/mL) it was 0.159 ± 0.013; in assay [1] (agonist: MPLA […]) it was 0.215 ± 0.019. Also, the IRF reporter in assay [2] (agonist: 3'3'-cGAMP 10 ug/mL) was 0.133 ± 0.013; in assay [2] (agonist: LPS 0.1 ug/mL), 0.378 ± 0.098; in assay [2] (agonist: MPLA […]), 0.0913 ± 0.014. Moreover, the viability score in assay [3] is 0.561 (inactive).

Consider `COc1cccc(N2CCN(C3CCN(CC4CCOCC4)CC3)CC2)c1`, for which the NF-kB reporter in assay [1] (setting [4]) was determined as 0.75 ± 0.078; in assay [1] (agonist: LPS 0.1 ug/mL), 1.03 ± 0.11; in assay [1] (agonist: MPLA […]), 1.22 ± 0.17. Besides, the IRF reporter in assay [2] (agonist: 3'3'-cGAMP 10 ug/mL) came out at 0.901 ± 0.043; in assay [2] (agonist: LPS 0.1 ug/mL), 1.26 ± 0.23; in assay [2] (agonist: MPLA […]), 1.42 ± 0.49. For the same compound, the viability score in assay [3] is 0.966 (active).

As for `Cc1ccc(Cn2c(N)nc3ccccc32)cc1`, the NF-kB reporter in assay [1] (setting [4]) stood at 0.363 ± 0.067; in assay [1] (agonist: LPS 0.1 ug/mL), 1.21 ± 0.12; in assay [1] (agonist: MPLA […]) it was 1.09 ± 0.098. In addition, the IRF reporter in assay [2] (agonist: 3'3'-cGAMP 10 ug/mL) is 1.07 ± 0.07; in assay [2] (agonist: LPS 0.1 ug/mL) it was 1.09 ± 0.23; in assay [2] (agonist: MPLA […]) it was 1.37 ± 0.14. Besides, the viability score in assay [3] is 0.702 (active).

`Cc1ccc(-c2cc(C(F)(F)F)nn2-c2ccc(S(N)(=O)=O)cc2)cc1`: the NF-kB reporter in assay [1] (setting [4]) worked out at 0.337 ± 0.026; in assay [1] (agonist: LPS 0.1 ug/mL) it was 0.481 ± 0.03; in assay [1] (agonist: MPLA […]), 0.59 ± 0.078. The values for the IRF reporter in assay [2] (agonist: 3'3'-cGAMP 10 ug/mL), in assay [2] (agonist: LPS 0.1 ug/mL) and in assay [2] (agonist: MPLA […]) were 1.1 ± 0.091, 0.848 ± 0.052 and 0.984 ± 0.087, respectively. The viability score in assay [3] was 0.183 (inactive).

Consider `NC(=NOC(=O)C(c1ccccc1)C1CCCC1)c1ccccn1` (stereo unspecified), for which the NF-kB reporter is 0.796 ± 0.062 in assay [1] (setting [4]), 0.857 ± 0.055 in assay [1] (agonist: LPS 0.1 ug/mL) and 1.06 ± 0.1 in assay [1] (agonist: MPLA […]). The IRF reporter in assay [2] (agonist: 3'3'-cGAMP 10 ug/mL) is 0.613 ± 0.042; in assay [2] (agonist: LPS 0.1 ug/mL) it was 1.38 ± 0.083; in assay [2] (agonist: MPLA […]), 1.62 ± 0.15. For the same compound, the viability score in assay [3] is 0.982 (active).

Turning to `CCN(CC)c1ccc(-c2noc(CN3CCSCC3)n2)cn1`, the NF-kB reporter in assay [1] (setting [4]) is 0.986 ± 0.055; in assay [1] (agonist: LPS 0.1 ug/mL) it was 1.15 ± 0.099; in assay [1] (agonist: MPLA […]), 0.902 ± 0.041. Moreover, the IRF reporter in assay [2] (agonist: 3'3'-cGAMP 10 ug/mL) is 0.983 ± 0.059; in assay [2] (agonist: LPS 0.1 ug/mL) it was 1.15 ± 0.14; in assay [2] (agonist: MPLA […]) it was 1.13 ± 0.37. Moreover, in assay [3], the viability score was 1.01 (active).
